Measured values from PubChem BioAssay (NCATS).
Results filed as inconclusive are left out. Activity calls are given as the source filed them. The call rests on the fitted dose curve; in most records, active means well fitted inhibition curve with a large enough effect; inconclusive means small, poorly fitted or top-dose-only effect; inactive means no such curve, though single readings can be large or run the other way.

Molecular target: Rap guanine nucleotide exchange factor 3 (Homo sapiens) (UniProt O95398)
Sequence (O95398 whole entry, looked up): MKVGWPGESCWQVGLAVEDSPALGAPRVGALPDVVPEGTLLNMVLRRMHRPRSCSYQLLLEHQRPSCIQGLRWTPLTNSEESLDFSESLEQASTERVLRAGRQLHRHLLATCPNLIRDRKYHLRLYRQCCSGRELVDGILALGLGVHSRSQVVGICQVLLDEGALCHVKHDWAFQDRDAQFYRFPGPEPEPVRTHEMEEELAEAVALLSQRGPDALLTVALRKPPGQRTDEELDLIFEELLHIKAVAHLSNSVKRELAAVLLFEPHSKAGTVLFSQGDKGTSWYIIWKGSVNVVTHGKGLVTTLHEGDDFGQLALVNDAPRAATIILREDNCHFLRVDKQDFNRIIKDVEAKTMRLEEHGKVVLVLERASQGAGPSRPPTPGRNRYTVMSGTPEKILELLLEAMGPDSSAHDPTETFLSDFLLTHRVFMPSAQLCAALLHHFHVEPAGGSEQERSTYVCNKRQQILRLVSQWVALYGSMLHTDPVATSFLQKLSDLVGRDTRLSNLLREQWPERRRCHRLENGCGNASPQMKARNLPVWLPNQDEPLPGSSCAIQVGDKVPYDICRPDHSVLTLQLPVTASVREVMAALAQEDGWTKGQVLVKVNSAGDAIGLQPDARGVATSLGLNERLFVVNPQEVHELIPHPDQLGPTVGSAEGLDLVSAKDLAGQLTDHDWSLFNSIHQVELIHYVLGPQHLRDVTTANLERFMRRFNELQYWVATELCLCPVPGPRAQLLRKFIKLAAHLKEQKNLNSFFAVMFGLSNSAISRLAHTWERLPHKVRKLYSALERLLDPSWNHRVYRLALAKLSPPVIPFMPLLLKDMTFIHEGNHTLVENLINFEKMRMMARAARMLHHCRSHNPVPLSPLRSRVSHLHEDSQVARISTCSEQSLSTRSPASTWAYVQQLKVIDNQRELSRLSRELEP
Experiment: Counterscreen qHTS for antagonist of cAMP-regulated guanine nucleotide exchange factor 3 (EPAC1) (AID 1645888);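 further: fluorescence loss as bound BODIPY-GDP is released from Rap1B; % of control where 0% means no effect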
Settings: Rap1B-BODIPY-GDP nucleotide exchange, fluorescence; series mostly up to 154 µM; activity change, negative = inhibition: at the top concentration
Outline: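 Rap1B-BODIPY-GDP 250 nM + GDP 50 uM; cpds 7-pt, final 9.74 nM–152 uM (activator mode) or from 7.32 nM upwards (inhibitor mode); RT; FI 480/540 nm at 5 and 30 min, then ± cAMP, reread.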

**Q.** With `Cn1c(SCC(=O)c2cc(Cl)c(Cl)s2)nnc1-c1ccco1` as the compound, how does the “activity change, negative = inhibition” value read?
**A.** 3.62% (inactive)

**Q.** `Oc1ccc(-c2nc(-c3ccc(O)c(O)c3)cs2)cc1` was tested. Which “activity change, negative = inhibition” value did it give?
**A.** 5.41% (inactive)

**Q.** With `N#C/C(=C/C1=C(N2CCOCC2)C(=C/c2cccc([N+](=O)[O-])c2)/CC1)C(=O)Nc1ccccc1F` as the compound, how does the activity change, negative = inhibition read?
**A.** -3.26% [at 30.8 µM] (inactive)

**Q.** Which “activity change, negative = inhibition” value does the source give for `CCN(CCCNC(=O)c1cc2cc3ccc(OC)cc3nc2s1)c1cccc(C)c1` here?
**A.** 10.5% (inactive)

**Q.** `O=C(Nc1cccc(F)c1)c1ccc(-c2cccnc2)c2ccoc12` was tested. Which “activity change, negative = inhibition” value did it give?
**A.** 19.4% (inactive)

**Q.** For `CC1=NN(c2ccc(C)c(C)c2)C(=O)C1C(c1cccc(O)c1)C1C(=O)N(c2ccc(C)c(C)c2)N=C1C` (stereo not given), which activity change, negative = inhibition is on record?
**A.** 19.9% [at 30.8 µM] (inactive)

**Q.** With `O=c1[nH]cc(N=Cc2cc(Cl)cc(Cl)c2O)c(=O)[nH]1` as the compound, how does the “activity change, negative = inhibition” value read?
**A.** 11.3% (inactive)

**Q.** `O=S(=O)(Nc1nc2ccc(Cl)cc2s1)c1cccs1` was tested. Which activity change, negative = inhibition did it give?
**A.** -17.1% [at 30.8 µM] (inactive)

**Q.** `COc1ccc(CC(=O)NCc2ccc3c(c2)CCN3C(=O)c2ccc(Cl)cc2)cc1OC` was tested. Which “activity change, negative = inhibition” value did it give?
**A.** -4.9% (inactive)

**Q.** `Cc1ccc(Nc2c(-c3ccccn3)nc3cccc(C)n23)cc1` was tested. Which “activity change, negative = inhibition” value did it give?
**A.** 7.84% (inactive)

**Q.** With `COc1ccc(NC(=O)CN2CCN(c3c(C)cc(C)cc3C)CC2)cc1` as the compound, how does the activity change, negative = inhibition read?
**A.** 9.75% [at 30.8 µM] (inactive)

**Q.** Which “activity change, negative = inhibition” value does the source give for `CC(C)c1ccc(/C=C/C(=O)Nc2ccc(CN3CCOCC3)cc2)cc1` here?
**A.** -30.4% (inactive)

**Q.** Which activity change, negative = inhibition does the source give for `O=C(OCC1OC(n2ncc(=O)[nH]c2=O)C(OC(=O)c2ccccc2)C1OC(=O)c1ccccc1)c1ccccc1` (stereo not given) here?
**A.** -8.49% [at 30.8 µM] (inactive)

**Q.** `CCN(C(=O)Cn1c(C(=O)OC)cc2sccc21)c1cccc(C)c1` was tested. Which “activity change, negative = inhibition” value did it give?
**A.** -2.45% (inactive)

**Q.** Which “activity change, negative = inhibition” value does the source give for `Cc1ccc(/C=C(\C#N)C(=O)Nc2cccc3ncccc23)o1` here?
**A.** 40.8% (inactive)

**Q.** For `O=c1cc(-c2ccccc2)[nH]n1-c1nc2ccccc2s1`, which activity change, negative = inhibition is on record?
**A.** 2.08% [at 30.8 µM] (inactive)

**Q.** With `CCc1ccc2c(c1)NC(=O)C2(C)Cc1ccc(Cl)s1` (stereo not given) as the compound, how does the activity change, negative = inhibition read?
**A.** -21.9% [at 30.8 µM] (inactive)

**Q.** For `C[C@@H]1CC=C[C@@H]2[C@H]1C(=O)N(Cc1ccccc1)[C@H]2c1ccccc1Br`, which “activity change, negative = inhibition” value is on record?
**A.** -2.41% (inactive)

**Q.** With `CCc1ccc(C(c2ccccc2)c2c(C)[nH]c3ccccc23)s1` (stereo not given) as the compound, how does the “activity change, negative = inhibition” value read?
**A.** 23.2% (inactive)

**Q.** Which “activity change, negative = inhibition” value does the source give for `COc1ccc(NC(=O)CN(C)C(=O)c2cc(-c3ccco3)nc3ccccc23)cc1` here?
**A.** -5.22% (inactive)

**Q.** With `COc1ccc(NC(=O)CSc2sc3c(O)cc(=O)[nH]c3c2C#N)c(OC)c1` as the compound, how does the activity change, negative = inhibition read?
**A.** -13.9% [at 30.8 µM] (inactive)

**Q.** `C[C@H](c1ccccc1)N1C[C@H](COCc2ccccc2)Oc2cc(N3CC[C@@H](O)C3)ccc2S1(=O)=O` was tested. Which activity change, negative = inhibition did it give?
**A.** -15.5% [at 30.8 µM] (inactive)

**Q.** How did the activity change, negative = inhibition turn out when `CCOC(=O)c1cc2c(ccn2C)n1CC(=O)N1CCN(c2cccc(C(F)(F)F)c2)CC1` was run?
**A.** 12.9% [at 30.8 µM] (inactive)

**Q.** For `O=C(N/N=C/c1ccc(Sc2ccccn2)o1)c1cc2ccccc2cc1O`, which “activity change, negative = inhibition” value is on record?
**A.** -17.8% (inactive)

**Q.** Which activity change, negative = inhibition does the source give for `CC(C)CC(NS(=O)(=O)OCC(Cl)(Cl)Cl)c1ccccc1` (stereo not given) here?
**A.** -22.9% [at 30.8 µM] (inactive)
